Source: PubChem BioAssay (Tox21)
Where “and” joins values, the source holds several entries; their conditions need not be identical. Identical values can stand only once. Records with an inconclusive call do not appear. A call without a number means that no potency is given here. Some structures have more than one record in an assay (separate samples or runs), and their calls can disagree. Calls of active or inactive are those of the source. Unless noted, calls follow the shape of the dose curve; as a rule, active = well fitted curve in the direction sought with a large enough effect in the repeat runs; inconclusive = weak or mixed curves; inactive = no such curve, though single readings can be large; an effect the other way counts as inactive or inconclusive.

What was measured:
[1] = qHTS assay to identify small molecule phospholipidosis (PLD) inducers (AID 1259344; active = well fitted curve in the direction sought with a large enough effect; an effect the other way counts as inactive or inconclusive)
Procedure, shortened: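 Phospholipid accumulation was scored by imaging: fixed, Hoechst-counterstained HepG2 cells stained with LipidTOX Red after 24 h compound exposure at 37 C. Read-outs were pit count and pit intensity per well or per cell, with amiodarone and DMSO controls.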

[2] = qHTS assay to identify small molecule HDAC inhibitors (AID 1259364); also: potency is read from the fitted curve at half-maximal effect;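 also: wild-type HCT-116 cells with endogenous class I/II HDAC activity; nearly all actives have a fitted effect of over 45% in size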
Procedure, shortened: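 HCT-116 wt cells, 1,500/well, overnight attach. Compounds (DMSO) 2 h, 37 °C. HDAC-Glo I/II, 30 min RT. Luminescence.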

[3] = qHTS assay to identify small molecule HDAC inhibitors - cell viability counter screen (AID 1259365); also: nearly all actives have a fitted effect of over 50% in size; also: potency is read from the fitted curve at half-maximal effect
Procedure, shortened: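 Luminescence from CellTiter-Glo, developed 30min at room temperature, reports viability of wild-type HCT-116 cells treated 2hr with compounds at 37 C and 5% CO2 after overnight plating.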

[4] = qHTS assay to identify small molecule agonists of the sonic hedgehog signaling (Shh) pathway - cell viability counter screen (AID 1259366); also: nearly all actives have a fitted effect of over 50% in size; also: potency is read from the fitted curve at half-maximal effect
Procedure, shortened: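 Cytotoxicity counter screen run in the same wells as the Shh reporter assay. NIH/3T3 cells carrying a Gli1 response element–driven luciferase were treated with DMSO-dissolved compounds for 24hr, and live-cell protease activity was measured with CellTiter-Fluor.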

[5] = qHTS assay to identify small molecule antagonists of the sonic hedgehog signaling (Shh) pathway - cell viability counter screen (AID 1259367); also: nearly all actives have a fitted effect of over 55% in size; also: potency is read from the fitted curve at half-maximal effect
Procedure, shortened: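 Viability was read by CellTiter-Fluor fluorescence in the same wells, reagent added 23 hr into compound treatment and incubated 1 hr at 37C. The 3T3 Gli1-Luc reporter cells (2,000/well) received conditioned medium after compound and ran 24 hr.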

[6] = qHTS assay to identify small molecule agonists of the sonic hedgehog signaling (Shh) pathway (AID 1259368; calls by dose curve;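 also: NIH/3T3-derived 3T3Gli1-Luc cells carrying a stable Gli1-driven firefly luciferase reporter; series mostly up to about 92 µM; nearly all actives have a fitted effect of over 15% in size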)
Procedure, shortened: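 Following a 24 hr incubation with DMSO-dissolved compounds at 37 C, 5% CO2, Gli1-Luc NIH/3T3-derived cells received luciferase reagent for 30 min at room temperature prior to luminescence measurement.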

[7] = qHTS assay to identify small molecule antagonists of the sonic hedgehog signaling (Shh) pathway (AID 1259369; calls by dose curve; also: nearly all actives have a fitted effect of over 45% in size; also: potency is read from the fitted curve at half-maximal effect)
Procedure, shortened: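 Read-out is luminescence from a firefly luciferase gene controlled by the Gli1 response element, in 3T3Gli1-Luc cells pre-incubated 4hr then exposed to compounds and conditioned medium for 24hr.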

[8] = qHTS assay to identify small molecule agonists of the androgen receptor (AR) signaling pathway in the presence of an antagonist - cell viability counter screen (AID 1259379); also: nearly all actives have a fitted effect of over 25% in size; also: potency is read from the fitted curve at half-maximal effect
Procedure, shortened: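 Each compound was tested at 15 concentrations on MDA-kb2 cells in the presence of 3.0uM nilutamide. Viability was measured by CellTiter-Fluor fluorescence after a 16 hr incubation at 37C in a CO2-free atmosphere.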

[9] = biological target: Estrogen receptor beta (Homo sapiens) (UniProt Q92731); test: qHTS assay to identify small molecule agonists of the estrogen receptor beta (ER-beta) signaling pathway (AID 1259377; active = well fitted activation curve with a large enough effect in the signal ratio in the repeat runs, not every such curve was filed as active; the % refers to the signal ratio)
Estrogen receptor beta (Homo sapiens), sequence (Q92731 whole entry, looked up): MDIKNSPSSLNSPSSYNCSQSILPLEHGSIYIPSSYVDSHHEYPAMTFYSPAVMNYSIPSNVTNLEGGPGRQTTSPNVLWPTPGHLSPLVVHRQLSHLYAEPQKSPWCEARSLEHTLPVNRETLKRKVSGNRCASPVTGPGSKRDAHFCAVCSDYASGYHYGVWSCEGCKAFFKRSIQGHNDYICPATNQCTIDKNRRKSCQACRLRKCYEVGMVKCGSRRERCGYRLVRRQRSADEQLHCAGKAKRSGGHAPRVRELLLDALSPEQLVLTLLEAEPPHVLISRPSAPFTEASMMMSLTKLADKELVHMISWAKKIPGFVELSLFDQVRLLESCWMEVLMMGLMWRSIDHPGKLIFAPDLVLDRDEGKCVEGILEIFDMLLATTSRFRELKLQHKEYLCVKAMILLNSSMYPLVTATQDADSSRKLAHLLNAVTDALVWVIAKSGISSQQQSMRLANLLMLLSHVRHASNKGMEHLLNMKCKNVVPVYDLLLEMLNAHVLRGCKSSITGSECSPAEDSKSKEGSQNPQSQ
Procedure, shortened: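 HEK293T ER-beta-UAS-bla; 2% charcoal-stripped FBS; cells pre-incubated 6 hr, compound 16 hr, 37C/5% CO2; LiveBLAzer B/G FRET substrate 2 h RT; fluorescence intensity read.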

[10] = biological target: Estrogen receptor beta (Homo sapiens) (UniProt Q92731); test: qHTS assay to identify small molecule antagonists of the estrogen receptor beta (ER-beta) signaling pathway (AID 1259378; active = well fitted inhibition curve with a large enough effect in the signal ratio in the repeat runs, not every such curve was filed as active; the % refers to the signal ratio; also: potency is read from the fitted curve at half-maximal effect)
Procedure, shortened: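 Antagonist mode: compounds added to beta-lactamase reporter HEK293T ER-beta-UAS cells stimulated with E2 (1nM final), 16 hr at 37C. LiveBLAzer B/G FRET substrate, 2 hours room temperature, fluorescence read-out.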

Row | SMILES | outcome [1] | Potency [2] | Potency [3] | Potency [4] | Potency [5] | outcome [6] | Potency [7] | Potency [8] | outcome [9] | Potency [10] | PLD induction [1]
1 | COP(=O)(OC)C(O)C(Cl)(Cl)Cl (stereo unspecified) | inactive | inactive | inactive | inactive | inactive | inactive | inactive | inactive |  |  | 
2 | Oc1cccc2cccnc12 | inactive | inactive | inactive |  |  | inactive |  | 6.14 µM (active) and 9.69 µM (active) and inactive |  |  | 
3 | Nc1ccc(-c2ccc(N)cc2)cc1 |  | inactive | inactive | inactive | inactive | inactive | inactive | inactive | inactive | inactive | 
4 | CCCCCCCCCCCCn1cc[n+](C)c1 |  | inactive | inactive | 27.3 µM (active) [middle of 6 runs] | 31.2 µM (active) [middle of 5 runs] | inactive |  |  |  |  | 
5 | COP(=O)(OC)OC=C(Cl)Cl | inactive | inactive | inactive | inactive | inactive | inactive | inactive | inactive | inactive | inactive | 
6 | CC[N+](CC)(CC)CC | inactive | inactive | inactive | inactive | inactive | inactive | inactive | inactive |  |  | 
7 | C[C@]12CCC(=O)C=C1CC[C@@H]1[C@@H]2CC[C@]2(C)C(=O)CC[C@@H]12 |  | inactive | inactive | inactive | 60.1 µM (active) and inactive | inactive | 15.1 µM (active) and 13.7 µM (active) and inactive | inactive | inactive | inactive | 
8 | Oc1ccccc1-c1ccccc1 | inactive | inactive | inactive | inactive | inactive | inactive | inactive and 62.6 µM (active) | inactive |  |  | 
9 | CC(Cl)(Cl)C(=O)O |  | inactive | inactive | inactive | inactive | inactive | inactive | inactive | inactive | inactive | 
10 | C=CCOC(Cn1ccnc1)c1ccc(Cl)cc1Cl (stereo unspecified) | inactive | inactive | inactive | inactive | inactive | inactive | 13.7 µM (active) and 9.69 µM (active) | 61.3 µM (active) and inactive |  |  | 
11 | CCNc1nc(Cl)nc(NCC)n1 | inactive | inactive | inactive | inactive | inactive | inactive | 2.16 µM (active) and inactive | inactive | inactive | inactive | 
12 | CCCC[N+]1(C)CCCC1 |  | inactive | inactive | inactive | inactive | inactive | inactive | inactive |  |  | 
13 | CCC(=O)C(CC(C)N(C)C)(c1ccccc1)c1ccccc1 (stereo unspecified) |  | inactive |  |  | 27.4 µM (active) | inactive | 24.4 µM (active) and inactive | inactive | inactive | inactive | 2.52% [at 3.15 µM] (inactive)
14 | O=C(O)CCl |  | inactive | inactive | inactive | inactive | inactive | inactive | inactive | inactive | inactive | 
15 | O=P1(N(CCCl)CCCl)NCCCO1 (stereo unspecified) | inactive | inactive | inactive | inactive | inactive | inactive | inactive | inactive |  |  | 
16 | CCCCCCCCCCn1cc[n+](C)c1 |  | inactive | inactive | inactive | inactive | inactive |  |  |  |  | 
17 | Nc1ccc(Cl)cc1 |  | inactive and 27.8 µM (active) | inactive | inactive | inactive | inactive | inactive | inactive |  |  | 
18 | CCOP(=S)(OCC)Oc1ccc2c(C)c(Cl)c(=O)oc2c1 | inactive | inactive and 11.9 µM (active) | inactive | inactive | inactive | inactive | 13.8 µM (active) | inactive | inactive |  | 
19 | C1CCC(NC2CCCCC2)CC1 | inactive | inactive | inactive | inactive | inactive | inactive | inactive | inactive |  |  | 
20 | OCCOc1ccccc1 | inactive | inactive | inactive | inactive | inactive | inactive | inactive | inactive | inactive | inactive | 
21 | O=[N+]([O-])c1ccccc1O |  | inactive | inactive | inactive | inactive | inactive | inactive | inactive | inactive | inactive | 
22 | CN(C)[C@@H]1C(=O)C(C(N)=O)=C(O)[C@@]2(O)C(=O)C3=C(O)c4c(O)cccc4[C@@](C)(O)[C@H]3[C@H](O)[C@@H]12 | inactive | inactive | inactive | inactive | inactive | inactive | inactive | inactive |  |  | 
23 | COCC(=O)N(c1c(C)cccc1C)C(C)C(=O)OC (stereo unspecified) | inactive | inactive | inactive | inactive | inactive | inactive | inactive | inactive | inactive | inactive | 
24 | O=c1[nH]c(=O)n(Cl)c(=O)n1Cl | inactive | inactive | inactive | inactive | inactive | inactive | inactive | inactive |  |  | 
25 | CCCC[n+]1cccc(C)c1 |  | inactive | inactive | inactive | inactive | inactive | inactive | inactive |  |  | 
26 | Nc1ccccc1 | inactive | inactive | inactive | inactive | inactive | inactive | inactive | inactive |  |  | 
27 | CCCC[N+]1(C)CCCCC1 |  | inactive | inactive | inactive | inactive | inactive | inactive | inactive |  |  | 
28 | O=C(O)C(Cl)(Cl)Cl | inactive | inactive | inactive | inactive | inactive | inactive | inactive | inactive |  |  | 
29 | CCCCCCCCCCCCOS(=O)(=O)O |  | inactive | inactive | inactive | inactive | inactive | inactive | inactive |  |  | 
30 | CC(=O)[O][Hg][c]1ccccc1 | inactive | 21.5 µM (active) and 8.63 µM (active) and 13.3 µM (active) | 3.82 µM (active) and 6.11 µM (active) and 16.8 µM (active) | 606 nM (active) and 1.37 µM (active) and 1.5 µM (active) | 1.08 µM (active) and 2.17 µM (active) and 1.33 µM (active) | inactive | 121 nM (active) and 61.1 nM (active) and 8.4 nM (active) | 4.29 µM (active) and 6.86 µM (active) and 7.5 µM (active) |  | 3.44 µM (active) | 
